An excerpt weighted towards active compounds, which were near 13% of everything screened.
Cycloheximide cs = counter-screen hit for Shiga toxin inhibitors, cycloheximide; cell reporter, cycloheximide protein synthesis inhibition counterscreen; max response, %; hit rate 12% among 300,000; AID 2314; in the data active = max response mostly above about 13%, no sharp cut-off; inactive = mostly below about 14%; also: read at 38.3 µM for the half of the compounds with a filed dose; 0% is about no effect
LASV entry inh = Lassa virus entry inhibition | Lassa virus pseudotype entry inhibition, cell reporter | Potency, µM (titrated, usually from 37.9 µM), for inactives: top-dose activity change, negative = inhibition, usual class: inhibitors | hit rate 1.2% among 300,000 | AID 540256; calls by dose curve; tested in HEK293 cells; also: potency is read from the fitted curve at half-maximal effect; % is scaled to controls: 0 for no effect and ±100 for the full control effect; nearly all actives have a fitted effect of over 50% in size
FMDV inh = blocks foot and mouth disease virus; Potency, µM (titrated, usually from 57.9 µM), for the others: top-dose activity change, negative = inhibition, usual class: inhibitors; FMDV antiviral cell-based qHTS; hit rate 1.2% among 410,000; calls by dose curve; tested in HEK293T cells; also: read-out not given here; potency is read from the fitted curve at half-maximal effect; % is scaled to controls: 0 for no effect and ±100 for the full control effect; nearly all actives have a fitted effect of over 45% in size
Marburg entry inh = inhibitors of Marburg virus binding or cell entry | Marburg virus pseudotyped entry inhibition, cell reporter | Potency, µM (top dose mostly 37.8 µM), for inactives: at the top dose activity change, negative = inhibition, hits mostly inhibitors | hit rate 1.8% among 300,000; calls by dose curve; tested in HEK293 cells; also: potency is read from the fitted curve at half-maximal effect; % is scaled to controls: 0 for no effect and ±100 for the full control effect
HCV inh = inhibitors of hepatitis C virus infection; Huh7.5.1 HCVcc-Cre infection, luciferase reporter, 44 h; Potency, µM (titrated, usually from 41.8 µM), inactives show top-dose activity change, negative = inhibition, actives largely listed as inhibitors; hit rate 3.4% among 340,000; AID 651820; active = well fitted inhibition curve with a large enough effect; inconclusive = small, poorly fitted or top-dose-only effect, or another doubt; inactive = no such curve, though single readings can be large or run the other way; also: potency is read from the fitted curve at half-maximal effect; % is scaled to controls: 0 for no effect and ±100 for the full control effect
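Whole-lifecycle infectious HCVcc-Cre system; cells 1,000/well, compound then virus (~0.5 moi) added 4 h after plating, 44 h culture. Luciferase read 15 sec following 15 min substrate incubation, room temp.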
Shiga inhibitor = blocks Shiga toxin action in Vero cells | Vero cells, Shiga toxin protein synthesis inhibition reporter | inhibition, % at 38.7 µM | hit rate 9.2% among 290,000 | AID 2315; in the data active = inhibition mostly above about 28%, no sharp cut-off; inactive = mostly below about 43%; also: 0% is about no effect
* hit, by the source's call; ? = inconclusive; . = no result shown; ! = not active in a repeat; [ ] = remark or other dose.

SMILES	Cycloheximide cs	LASV entry inh	FMDV inh	Marburg entry inh	HCV inh	Shiga inhibitor
COc1ccc(-c2noc(CSc3nnc(CCc4ccccc4)n3-c3ccccc3)n2)cc1OC	-0.4	4.11µM*	.	-0.6%	11.2µM*	-3.6
CC1Cc2cc(/C(O)=C3/C(=O)C(=O)N(CCN4CCOCC4)C3c3cccc(O)c3)ccc2O1 (stereo not given)	62.3*	7.3%	14.6%	11.8%	11.4%	91.3*
COc1ccc(NC(=O)CSc2nccn2Cc2ccccc2)c(OC)c1	12.2	1.4%	17.7%	0.2%	-7.9%	17.2
CC(C)C[C@H]1COc2cccc(N3CCN(Cc4ccccc4F)CC3)c2S(=O)(=O)N1	.	.	-6.1%	.	.	.
CCc1ccc(OCCNC(=O)c2cc(SC)ccc2Cl)cc1	-2.9	-2.9%	-20.2%	0.9%	4.9%	-1.9
c1ccc(Cn2c(NCc3ccncc3)nc3ccccc32)cc1	26.1*	-24.6%	-10.2%	-25.1%	-2.7%	51.6*
C[C@H]1c2cccc(O)c2C(O)=C2C(=O)[C@]3(O)C(O)=C(C(N)=O)C(=O)[C@@H](N(C)C)[C@@H]3[C@@H](O)[C@@H]21	10.5*!	11.1%	-0.6%	4.3%	-3.9%	-5.5
CCN(CC)c1ccc(NC(=O)C2CC3CCC2C3)cc1 (stereo not given)	50.9*	10.1%	31.7%	?	-10.6%	107.4*
C=CCn1cnc2c(nnn2-c2ccc(Cl)cc2)c1=O	19.2	5.0%	16.6%	2.2%	-5.7%	49.0
CCOC(=O)c1c(NC(C)=O)sc2c(OCCN(CC)CC)c(Br)ccc12	-4.6	.	-3.1%	.	12.6µM*	7.3
COc1ccc(C(=O)Nc2ccc3c(c2)C(=O)c2ccccc2C3=O)cc1OC	31.1*	3.6%	2.6%	7.8%	-9.9%	21.9
CCn1c(SCC(=O)c2ccccc2)nnc1-c1cccs1	66.2*	?	30.5%	6.9%	3.8%	77.2*
O=C(C1CCCN(S(=O)(=O)c2cccc3nsnc23)C1)N1CCc2ccccc2C1 (stereo not given)	1.0	?	25.1µM*	-48.5%	?	12.6
Cc1ccc(C(=O)Nc2nc(-c3ccccn3)cs2)o1	23.1*	.	28.0%	.	?	47.6*
CC(=O)c1cccc(NC(=O)c2ccc(S(=O)(=O)N3CCCC3)cc2)c1	6.6	7.0%[46.1 µM]	-12.5%	2.7%[46.1 µM]	0.8%	35.2
Cc1cc(Cl)ccc1OCC(=O)Nn1c(C)ccc1C	-1.1	0.6%	-25.1%	-3.1%	-7.6%	-5.5
Nc1nncn1C(=O)c1cc(Br)ccc1Cl	-2.5	-0.8%	-27.9%	7.8%[46.1 µM]	2.0%	8.7
COc1ccc(-c2cc(C(=O)Nc3cc(C)nn3-c3ccccc3)no2)cc1	39.9*	0.6%	61.3%	12.1%	-21.7%	71.8*
Cc1cc(OCc2cc(C(=O)NC3CCC3)no2)cc(C)c1Cl	4.1	.	-12.2%	.	?	-1.6
COc1ccc(CNCCC(c2ccccc2)c2ccc(OC(C)C)cc2)cc1OC (stereo not given)	-10.1	6.31µM*	-25.1%	?	11.2µM*	-7.2
COc1ccc(OCCNC(=O)c2ccccc2Cl)cc1	10.6	.	-21.5%	.	2.8%	28.1
C/C(Cn1nnc([N+](=O)[O-])n1)=N\NC(=O)c1cccc(Cl)c1	20.2*	?	.	?	?	43.6*
CCOc1ccc(C=NNC(=O)c2cccc3ccccc23)cc1OCC	.	-2.3%[46.1 µM]	?	-17.5%	?	.
Cc1cc(Br)c(OCc2ccc(C(=O)N/N=C/c3ccc[nH]3)cc2)c(Br)c1	.	.	?	.	-3.9%	.
CC(=O)c1cnc2c(-c3ccc(Cl)cc3)cnn2c1C	13.9	?	42.6%	?	-1.0%	39.5*
SMILES	Cycloheximide cs	LASV entry inh	FMDV inh	Marburg entry inh	HCV inh	Shiga inhibitor
CCCn1nc(C(=O)Nc2nc(-c3ccccn3)cs2)c2ccccc2c1=O	.	.	?	.	5.01µM*	.
Cc1ccnc(N2C(=O)c3cccc4c([N+](=O)[O-])ccc(c34)C2=O)c1	-0.9	?	?	20.6µM*	11.2µM*	-6.2
O=C(O)/C=C/C(=O)NNC(=O)c1ccc(Cl)cc1Cl	27.0*	13.9%	-13.3%	8.6%[46.1 µM]	12.1%	58.4*
CCCCOC(=O)Nc1cc(OC)c(Cl)cc1OC	2.1	-7.9%	4.5%	-7.8%	?	29.6
CCOC(=O)C1(CCOc2ccccc2)CCN(Cc2nccn2CC)CC1	-0.8	0.8%[46.1 µM]	-16.3%	?	?	-1.2
CCN1C(N(C)CCc2c[nH]c3ccccc23)=N[C@@H](c2cccc(C(F)(F)F)c2)C(C(=O)OC)=C1C	.	.	-29.4%	.	25.1µM*	.
Cn1c(=O)c2c(ncn2CC(=O)Nc2ccccc2)n(C)c1=O	-5.3	3.0%	-17.5%	1.1%	-15.0%	-22.9
Cc1cccc(Nc2nc(-c3ccncc3)cs2)c1	41.7*	.	4.6%	.	?	142.7*
CN(C)S(=O)(=O)c1cc(NC(=O)CN2CCN(c3ccccc3)CC2)ccc1Cl	2.6	3.55µM*	-28.3%	?	2.6%	-6.4
COc1ccccc1N/C=C/c1onc(C)c1[N+](=O)[O-]	20.7	.	?	.	-0.4%	18.7
C=CC[C@H](CC(=O)NCCO)C(=O)N[C@H](COC(=O)[C@@H](CC=C)CC(=O)OC(C)(C)C)Cc1c[nH]c2ccccc12	.	.	-17.4%	.	6.3%	.
CN(C)C=Nc1c(C(=O)c2ccccc2)sc2nccc(N(C)C)c12	-2.9	9.1%	-9.1%	-7.4%[46.1 µM]	?	-6.2
O=C(Nc1ccccc1-c1nnc(SCc2ccc(Cl)cc2)o1)c1ccccc1	-0.8	-4.0%	-2.7%	?	17.8%	5.0
CCc1nn(CC(=O)NCCc2ccc(Cl)cc2)c(=O)c2cccn12	15.0	.	-3.2%	.	2.9%	16.6
O=C1c2ccccc2-c2nnc(-c3ccc(F)cc3)cc21	42.1*	-12.3%[46.1 µM]	-21.5%	?	-9.6%	80.0*
COc1ccc(NC(=O)COc2cccc(-n3cnnn3)c2)cc1Cl	.	-5.5%	3.5%	?	?	.
CCn1c(C)cc(C=C2C(=O)c3ccccc3C2=O)c1C	62.0*	?	-75.7%	12.6µM*	?	82.2*
CCCn1c2ccccc2c2cnn(CC(=O)NCCc3ccccc3)c(=O)c21	.	-25.7%[46.1 µM]	-21.1%	.	.	.
CN1CCN(c2nc(-c3ccccc3)cc(C(F)(F)F)n2)CC1	1.3	-19.2%	-1.2%	?	?	-19.1
Cc1cc(C)nc(Sc2ncnc(N)c2[N+](=O)[O-])n1	1.3	-13.0%	12.6µM*	?	22.4µM*	-12.5
COC(=O)c1cc(C#N)c(N(C)Cc2ccccc2)nc1C	30.2*	4.4%	30.4%	6.6%	5.4%	36.9
CCC(C)c1ccc(OCc2ccc(C(=O)O)o2)cc1 (stereo not given)	70.5*	?	11.2µM*	?	19.7%	105.3*
CC(=O)c1cn(CC(=O)Nc2c(C)cccc2C)c2ccccc12	6.1	-14.8%	?	?	5.62µM*	-7.8
CC(=O)OC(C)(C)/C=C/C(=O)C(C)(O)C1C(O)CC2(C)C3CC=C4C(CC(O)C(=O)C4(C)C)C3(C)C(=O)CC12C (stereo not given)	.	0.126µM*	31.6µM*	?	?	.
Cc1cc(N/N=C/c2ccncc2)nc2ccccc12	13.7	?	20.0%	?	?	49.5*
Cc1onc(-c2ccccc2)c1C(=O)N/N=C/c1ccccc1OC(C)C	6.2	.	?	.	-16.2%	-25.3
CCCc1ccc(C(C)NC(=S)NCc2ccc(F)cc2)cc1 (stereo not given)	7.9	?	?	?	-12.5%	6.2
O=C(N/N=C\c1ccc([N+](=O)[O-])o1)c1cncc(Br)c1	-2.6	?	?	?	22.4µM*	-22.4
